# Most compounds without a hit are left out; they make up all but 11% or so of the library.
# Sfp PPTase inh = Sfp phosphopantetheinyl transferase inhibition | Potency, µM, for the others: largest response in the series, negative = inhibition, usual class: inhibitors | 310,000 tested, 3.5% active | Q9F4F7 | AID 1490 | Biochemical Sfp PPTase activity, qHTS;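 also: the enzyme is Sfp with the accession as filed and its product quenches rhodamine fluorescence; potency is read from the fitted curve at half-maximal effect; 0% = enzyme reaction without inhibitor and -100% = no enzyme wells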
#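 After 15 min at room temperature with compound, 15 nM Sfp received 5 uM rhodamine-CoA plus 12.5 uM BHQ-2-ybbR (50 mM Hepes pH 7.6, 10 mM MgCl2). Rate came from the fluorescence difference over 30 min, ex 525/em 598 nm.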
# Coupling enz = coupling enzyme interference in Giardia aldolase counter-screen; coupling enzyme system counterscreen, AmpLite Red fluorescence; activity change, negative = inhibition, % at 58.2 µM, hits read low; 290,000 tested, 0.67% active; AID 2472; in the data active = activity change below about -30%
#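 Counterscreen lacking aldolase: glyceraldehyde-3-phosphate coupling-enzyme reagent preincubated 10 min at RT with compound (at 57.5 uM final), then substrate/coupling system with AmpLite Red added; fluorescence read at 525/598 nm after 20 min RT.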
# Tau FP inhib = blocks human tau fibril formation measured by polarization | P10636 | K18 P301L tau heparin fibrillization, Alexa594 FP, 6 h | Potency, µM (series often up to 57.7 µM), for inactives: top-dose activity, negative = inhibition, usual class: inhibitors | 280,000 tested, 0.39% active | AID 1468; also: potency is read from the fitted curve at half-maximal effect; nearly all actives have a fitted effect of over 55% in size
# Target sequence (P10636 561-689 P618L limits assumed): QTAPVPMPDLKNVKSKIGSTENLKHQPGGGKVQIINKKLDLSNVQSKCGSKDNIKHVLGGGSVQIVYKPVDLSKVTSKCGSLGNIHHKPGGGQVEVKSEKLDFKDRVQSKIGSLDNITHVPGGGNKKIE
#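 Compound effects on tau fibrillization are measured by Alexa 594 fluorescence polarization (ex 555, em 632 nm). K18 P301L tau is used at 15 uM with 0.24 uM labeled tracer, and 20 uM heparin induces aggregation over 6 hr at 37 C.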
# Tau fluor cs = counter-screen for tau fibril formation inhibitors. tau K18 P301L Alexa594 fluorescence, heparin fibrillization. Potency, µM (top dose mostly 57.7 µM), for inactives: at the highest dose activity change, negative = decrease. 280,000 tested, 0.93% active. AID 1463; also: potency is read from the fitted curve at half-maximal effect; nearly all actives have a fitted effect of over 55% in size
#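 Human tau K18 P301L (15 uM unlabeled, 0.24 uM Alexa 594-labeled) in 100 mM sodium acetate pH 7 with 20 uM heparin, 6 hr at 37 C. ThT 30 uM added, 1 hr ambient; Alexa 594 FP and total fluorescence read at 555/632 nm.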
# G9a inh = G9a (human) methyltransferase inhibition. Q96KQ7. G9a H3K9 monomethylation, AlphaScreen, 2 h. Potency, µM (titrated, usually from 102 µM), inactives show at the highest dose activity, negative = inhibition, actives largely listed as inhibitors. 350,000 tested, 8.8% active; also: potency is read from the fitted curve at half-maximal effect; nearly all actives have a fitted effect of over 75% in size
# Target sequence (Q96KQ7 913-1193 limits assumed): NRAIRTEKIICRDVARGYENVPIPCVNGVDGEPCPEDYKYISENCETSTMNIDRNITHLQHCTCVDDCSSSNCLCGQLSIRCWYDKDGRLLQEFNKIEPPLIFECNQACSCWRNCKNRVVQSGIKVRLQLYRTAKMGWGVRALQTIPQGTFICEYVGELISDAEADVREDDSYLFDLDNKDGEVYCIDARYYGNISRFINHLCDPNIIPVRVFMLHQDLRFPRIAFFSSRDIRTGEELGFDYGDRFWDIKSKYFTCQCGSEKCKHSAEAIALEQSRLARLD
#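 Methyltransferase reactions run at room temperature for 2 h (20 nM enzyme, 500 nM biotin-H3K9 peptide, 20 uM SAM) after a 15 min compound preincubation; product detected by AlphaScreen beads and anti-H3K9me1 antibody.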
# Tau fibril ThT = tau fibrillization inhibition (ThT binding) | recombinant tau K18 P301L (four-repeat tau fragment), heparin-induced fibrillization, ThT fluorescence | Potency, µM (doses to about 57.4 µM), for the others: at the highest dose activity, negative = inhibition, actives largely listed as inhibitors | 270,000 tested, 2.1% active | AID 1460; also: potency is read from the fitted curve at half-maximal effect; nearly all actives have a fitted effect of over 55% in size
#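 K18 P301L tau (15 uM + 0.24 uM Alexa 594-tagged), heparin 20 uM, NaOAc pH 7, 6 h 37 C; ThT 30 uM, 1 h RT, ex 450/em 510 nm.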
# Active calls of the source: *; u = inconclusive; x = no result shown; [ ] = dose if it differs, or a comment. Unless noted, calls follow the shape of the dose curve; as a rule, active = well fitted curve in the direction sought with a large enough effect; inconclusive = small, poorly fitted or top-dose-only effect, or another doubt; inactive = no such curve, though single readings can be large; an effect the other way counts as inactive or inconclusive. Unless noted, % is scaled to controls: 0 for no effect and ±100 for the full control effect.
SMILES,Sfp PPTase inh,Coupling enz,Tau FP inhib,Tau fluor cs,G9a inh,Tau fibril ThT
COC(=O)c1ccc(C(=O)OCCCc2nc3ccc(N)cc3[nH]2)cc1,16%,-8,-4%,-23%,-7%[59 µM],u
COc1cccc(/C=C2\SC(=S)N(CCCC(=O)N3CCCC3)C2=O)c1,-24%,1,x,x,40µM*,x
CC1CCN(CCCCOc2cccc(Br)c2)CC1,-43%,0,14%,-5%,8.9µM*,-6%
S=c1[nH]nc(-c2ccccn2)n1/N=C/c1ccc(Cl)cc1,11%,5,-1%,-6%,2.2µM*,-7%
CCOc1ccc(N(CC(=O)Nc2ccc(OC)cc2)S(=O)(=O)c2ccc(Cl)cc2)cc1,x,x,-14%,-2%,-18%[59 µM],9%
COc1cc(OC)cc(C(=O)Oc2c(Sc3ccccc3)c(C)nn2C(C)(C)C)c1,x,x,u,-15%,27%[59 µM],-20%
CCn1c(C)cc(/C=C2\NC(=O)N(CC(=O)Nc3cccc(C)c3)C2=O)c1C,-6%,3,-6%,u,u,u
O=C1c2ccccc2-c2onc3c(NCCO)cc(NC4CCCCC4)c1c23,x,x,u,11µM*[quencher],2.2µM*,7.9µM*
CCOc1ccc(Nc2cc(Nc3ccccc3OCC)nc(C=C(C#N)C#N)n2)cc1,10%,0,1%,-19%,8%,2.8µM*
CC(C)Sc1ccccc1C(=O)Nc1ccc2c(c1)n(C)c(=O)n2C,-7%,-3,x,x,6.3µM*,x
COc1cccc(-c2csc(N3CCN(C(=S)Nc4ccc(Cl)cc4)CC3)n2)c1,45µM*,1,-4%,u,u,-10%
O=C(Nc1ccc(-c2n[nH]c(=S)o2)cc1)c1ccccc1Cl,-3%,9,x,x,1.8µM*,x
CC1(C)Cc2ccccc2-c2n[nH]c(=S)n21,45µM*,0,-9%,-16%,13µM*,-13%
CCOc1ccc2nc(SCC(=O)NC(=O)NCc3ccco3)[nH]c2c1,-6%,3,2%,-27%,50µM*,-18%
CC1(C)CC(=O)C(C(C#Cc2ccccc2)C2=C(O)CC(C)(C)CC2=O)=C(O)C1,u,x,11%,-5%,13µM*,u
COc1ccc(N2CCN(C(=O)CCCNC(=O)Cn3cnc4sc(C)c(C)c4c3=O)CC2)cc1,10%,9,x,x,50µM*,x
NS(=O)(=O)c1ccc(NC(=O)NC2CCCCC2)cc1,-6%,4,-2%,-9%,1%,-4%
O=S(=O)(c1ccc(Cl)cc1)c1nnn2c1nc(NCc1cccs1)c1sccc12,x,x,u,-8%,12%[59 µM],16%
CN(C)c1ccc(/C=N/Nc2nncc3ccccc23)cc1,-2%,0,x,x,28µM*,x
C=CCn1c(=S)[nH]c2cc(C(=O)N3CCN(c4ccccc4OC)CC3)ccc2c1=O,x,x,x,x,-43%[2.33 µM],x
CC(C)Oc1ccc(CNC(=O)C2CCN(c3nc4ccccc4nc3C(F)(F)F)CC2)cc1,x,x,-4%,-2%,3%[59 µM],1%
CC(C)OC(=O)C(C(=O)C(F)(F)F)c1cc(NS(=O)(=O)c2ccc3ccccc3c2)c2ccccc2c1O (stereo not given),56µM*,-20,-12%,u,32µM*,u
Cc1nn(CC(=O)NCCc2ccccc2)c(=O)c2nn(-c3ccccc3)c(C)c12,x,x,-4%,-2%,-18%[59 µM],-8%
Cc1ccc(C(=O)N(Cc2cccnc2)Cc2cc3cc(C)ccc3n3nnnc23)cc1,5%,9,6%,5%,x,8%
CCn1c(SCc2nc3ccccc3s2)nnc1-c1ccccc1,19%,-2,0%,-11%,u,u
SMILES,Sfp PPTase inh,Coupling enz,Tau FP inhib,Tau fluor cs,G9a inh,Tau fibril ThT
CCCc1cc(-c2n[nH]c(=S)n2-c2cccc(C)c2)cs1,u,3,-5%,-15%,3.5µM*,-13%
CCCCCCCCCCCCCCOc1ccc(C(=O)O)o1,2%,9,x,x,x,x
OC(CNCc1ccccc1)COCc1ccc(Cl)cc1 (stereo not given),-19%,2,-4%,3%,10µM*,3%
Cc1cc(Cl)ccc1NC(=O)c1cccc(NC(=O)N2CCSc3ncccc32)c1,x,x,-5%,-18%,u,0%
CCNc1nc(NCC)n2c(SCC(=O)Nc3ccc(NC(C)=O)cc3)nnc2n1,x,x,x,x,50µM*,x
Cc1ccc(Cn2c(=O)n(Cc3ccccc3Cl)c(=O)c3cccnc32)cc1,x,x,-7%,-9%,-1%[59 µM],4%
COc1cccc(-n2c(SCc3cc(=O)oc4cc(O)c(O)cc34)nc3ccccc3c2=O)c1,-16%,7,u,14µM*[quencher],u,25µM*
O=C(CSc1ncc2c(n1)-c1ccccc1N(Cc1ccc(Cl)cc1)S2(=O)=O)c1ccccc1,x,x,-13%,-19%,21%[59 µM],15%
S=c1[nH]ncn1NCc1ccc(Cl)cc1Cl,-24%,3,-1%,0%,2.8µM*,-11%
C[C@@H](NC(=O)[C@@H]1Cc2ccccc2CN1C(=O)OC(C)(C)C)C(=O)NC1CCCC1,5%,0,x,x,14%,x
CCn1c(=O)c(C(=O)CN2CCc3ccccc32)c(N)n(Cc2ccccc2)c1=O,3%,-6,u,u,45µM*,u
COc1ccc(-c2ccc(OC)c(C3C4C=CCCC4(C)C(=O)N3Cc3ccccc3)c2)cc1 (stereo not given),-27%,0,x,x,x,x
Cc1cc(=O)c2c(O)cc(O)c(C)c2o1,-12%,-17,u,28µM*[quencher],-16%[2.33 µM],25µM*
N#CC1=C2SCN(Cc3ccco3)CN2C(=O)CC1c1ccccc1F (stereo not given),2µM*,-17,u,-24%,0.28µM*,18µM*
CCn1c(=O)c2cc(C(=O)NCCc3cc(OC)ccc3OC)sc2c2ccccc21,x,x,-5%,-14%,u,-6%
CNCc1nc2ccccc2[nH]1,u,0,-3%,0%,x,-7%
O=C(NCC(c1ccco1)N1CCCCC1)c1cc2c(s1)CCCC2 (stereo not given),x,x,x,x,22%[12.7 µM],x
CCCc1nnc2n1N=C(c1ccc(C)cc1)CS2,7%,x,x,x,79µM*,x
COC(=O)c1ccc(Cl)cc1NC(=O)Nc1nnc(N(C)Cc2ccccc2)s1,x,x,u,-22%,-18%[59 µM],-2%
Brc1ccc(-c2csc(/N=C/N3CCCC3)n2)cc1,-24%,-1,5%,u,u,u
CCOC(=O)N/N=C/c1ccc(Oc2ccccc2)cc1,-5%,0,-2%,-11%,-42%,-9%
COc1ccc(OC)c(NC(=O)c2c(NCc3ccc(OC)c(OC)c3)sc3c2CCC3)c1,x,x,-2%,u,u,u
O=C(CSc1n[nH]c(-c2ccncc2)n1)Nc1ccccn1,-11%,3,-5%,0%,u,2%

# Source: PubChem (National Center for Advancing Translational Sciences (NCATS))
